Source: PubChem BioAssay (National Center for Advancing Translational Sciences (NCATS))
Shown are actives, neighbours in structure and some others; about 5% of the full set was active somewhere.
LmPK inhibitor: qHTS Assay for Inhibitors of Leishmania Mexicana Pyruvate Kinase (LmPK) | Q27686 | purified LmPK, Kinase-Glo ATP luminescence, 1 h | Potency, µM (doses to about 57.5 µM), actives largely listed as inhibitors | hit rate 0.37% among 290,000
Target sequence (Q27686 whole entry, looked up): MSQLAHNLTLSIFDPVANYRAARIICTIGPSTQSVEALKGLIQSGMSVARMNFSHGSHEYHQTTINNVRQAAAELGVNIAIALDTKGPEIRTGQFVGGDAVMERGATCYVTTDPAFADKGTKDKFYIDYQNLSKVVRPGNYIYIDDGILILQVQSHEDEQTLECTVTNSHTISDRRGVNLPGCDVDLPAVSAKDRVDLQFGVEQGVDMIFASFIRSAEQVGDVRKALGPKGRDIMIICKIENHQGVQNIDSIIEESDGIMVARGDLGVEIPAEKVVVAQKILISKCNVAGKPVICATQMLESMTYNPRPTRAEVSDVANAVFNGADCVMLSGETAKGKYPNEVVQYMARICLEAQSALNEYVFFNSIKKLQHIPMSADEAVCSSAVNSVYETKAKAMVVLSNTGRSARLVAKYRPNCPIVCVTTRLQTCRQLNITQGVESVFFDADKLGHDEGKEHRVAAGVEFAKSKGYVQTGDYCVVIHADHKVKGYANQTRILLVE
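Screened at intermediate enzyme activity to detect both inhibitors and activators: LmPK at 0.1 nM, with a 0.5 nM enzyme column as activation reference. PEP 0.5 mM, ADP 0.1 mM; ATP detected by luminescence after 1 h.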
HCMV antiviral: qHTS Assay for inhibitors of the human cytomegalovirus (HCMV); hit rate 4.5% among 410,000; activity change, negative = inhibition, % at 57.5 µM; HFF cells, HCMV-luciferase reporter, 72 h; hits give low values; in the data active means activity change below about -60%; inconclusive means no clear call, values can overlap the other calls; inactive means above about -39%
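Two compound doses tested in HFFs infected with HCMV-luciferase, MOI 1 PFU/cell, 72 h at 37C. Lysate luminescence read with OneGlo; data normalized against buffer-only and 10uM Salinomycin inhibitor controls.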
Vaccinia Venus: qHTS for Stage-Specific Inhibitors of Vaccinia Orthopoxvirus: Venus Reporter Primary qHTS | Vaccinia virus Venus reporter expression, fluorescence | Potency, µM (series often up to 36.5 µM), usual class: inhibitors | hit rate 0.46% among 330,000; calls by dose curve; tested in A549 cells; further: nearly all actives have a fitted effect of over 30% in size
Vaccinia mCherry: qHTS for Stage-Specific Inhibitors of Vaccinia Orthopoxvirus: mCherry Reporter Primary qHTS; Vaccinia virus mCherry reporter infection, fluorescence; Potency, µM (series often up to 36.5 µM), hits mostly inhibitors; hit rate 0.63% among 310,000; AID 720579, 2013; calls by dose curve; tested in A549 cells; further: nearly all actives have a fitted effect of over 35% in size
Tb PYK inh: qHTS of Trypanosoma Brucei Inhibitors. TbPYK enzyme, Kinase-Glo Plus ATP luminescence, 45 min. Potency, µM (series often up to 76.8 µM), usual class: inhibitors. hit rate 0.12% among 410,000. AID 624173, 2012; further: nearly all actives have a fitted effect of over 50% in size
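In this concentration-response screen, enzyme-free wells defined baseline while DMSO plates tracked drift. Each reaction combined TbPYK, substrate, compound and 130 uM ADP for 45 min at room temperature. Kinase-Glo Plus luminescence gave the signal.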
Of the large screens only hits and unclear results are named; the others gave an inactive call. Unless noted, the call rests on the fitted dose curve; in most records, active means well fitted curve in the direction sought with a large enough effect; inconclusive means small, poorly fitted or top-dose-only effect, or another doubt; inactive means no such curve, though single readings can be large; an effect the other way counts as inactive or inconclusive.

CCOC(=O)COc1cccc2c(=O)n(CC(=O)NCc3ccccc3)ccc12	HCMV antiviral -70 (no result: Vaccinia Venus, Vaccinia mCherry)
COc1cccc(C(=O)Nc2ccc(-n3nncc3-c3ccccc3)cc2)c1	HCMV antiviral inconclusive (no result: LmPK inhibitor)
N#Cc1cccc(N=Cc2c(O)ccc3ccccc23)c1	HCMV antiviral -61, Vaccinia mCherry inconclusive
COc1ccc(C(=O)O/N=C(\N)c2ccccn2)cc1	LmPK inhibitor 13µM, HCMV antiviral inconclusive, Tb PYK inh 10µM
C#CCn1c(=NC(=O)c2cccs2)sc2cccc(OCC)c21	HCMV antiviral -67.1, Vaccinia Venus inconclusive, Vaccinia mCherry inconclusive
COc1ccc(N(CC(O)Cn2c(C)nc3ccccc32)S(=O)(=O)c2ccc(C)cc2)cc1 (stereo not given)	none
COC(=O)Nc1nnc(-c2ccncc2)s1	none (no result: Vaccinia Venus, Vaccinia mCherry)
Cn1c(=O)c2cc(NC(=S)NCc3ccccc3F)ccc2n1Cc1cccc(C(F)(F)F)c1	HCMV antiviral -69 (no result: LmPK inhibitor)
CC1CCN(CC(=O)c2ccc3c(c2)OCCO3)CC1	HCMV antiviral -60.6
Cc1cccc(C)c1NC(=O)CN1C(=O)S/C(=C\c2cccn2-c2cccc(C(=O)O)c2)C1=O	HCMV antiviral -73
NC(=O)CCC(NS(=O)(=O)c1ccc(Cl)cc1)C(=O)NCc1ccccc1 (stereo not given)	none (no result: Vaccinia Venus, Vaccinia mCherry, Tb PYK inh)
COc1ccc(C(=O)/C=C/Nc2cccc(O)c2)cc1	LmPK inhibitor 25µM (no result: Vaccinia Venus, Vaccinia mCherry, Tb PYK inh)
O=C(Nc1ccc2c(c1)OCCO2)N1CCN(Cc2ccccc2)CC1	none
NC(=S)N/N=C/C=C/c1ccccc1	Vaccinia Venus 0.794µM, Vaccinia mCherry 1µM
Cc1ccc(C(OC(=O)c2ccco2)C(=O)NC2CCCCC2)cc1 (stereo not given)	HCMV antiviral -98 (no result: Vaccinia Venus, Vaccinia mCherry)
Cc1ccc(CSc2nnc(SCC(=O)N/N=C/C=C/c3ccccc3[N+](=O)[O-])s2)cc1	HCMV antiviral -78.2
Cc1ccc(CN2CCc3c(OCc4ccc(F)cc4)cccc3C2=O)cc1	HCMV antiviral -80.7, Vaccinia Venus inconclusive, Vaccinia mCherry inconclusive
CCOC(=O)C1=CCN(S(=O)(=O)c2ccc(F)cc2)C1c1ccc(Cl)cc1 (stereo not given)	none (no result: LmPK inhibitor, Vaccinia Venus, Vaccinia mCherry, Tb PYK inh)
CCc1cccc(C)c1NC(=O)CSc1nc2ccccc2nc1N1CCOCC1	none (no result: LmPK inhibitor)
CCN(C(=O)CSc1nc2ccccc2nc1Cc1ccc(F)cc1)c1cccc(C)c1	none (no result: LmPK inhibitor)
COc1cc(OC)cc(-c2nc3cc(C)ccc3o2)c1	LmPK inhibitor 14µM (no result: Vaccinia Venus, Vaccinia mCherry)
COc1cc2ccccc2cc1C(=O)O	none (no result: Vaccinia Venus, Vaccinia mCherry)
CCOC(=O)[C@]12CCC=C1N(Cc1ccc(Cl)cc1Cl)C(=O)[C@H](CC(=O)NCc1cccc3ccccc13)C2	none (no result: LmPK inhibitor)
C=CC(C)(C)c1c(O)c(CC=C(C)C)c(O)c2c(=O)c3ccc(O)c(O)c3oc12	Vaccinia Venus inconclusive, Vaccinia mCherry 8.9µM (no result: LmPK inhibitor, HCMV antiviral)
COc1ccc(N2CCN(C(=O)c3ccc(N(C)S(=O)(=O)c4ccc(C)cc4)cc3)CC2)cc1	HCMV antiviral inconclusive
CCOC(=O)c1cnc(-n2nc(C)cc2C)nc1NCc1ccccc1	HCMV antiviral -73, Vaccinia Venus inconclusive, Vaccinia mCherry inconclusive
COc1ccc(C(=O)Oc2ccc(/C=N/NC(=O)c3cccnc3)cc2OC)cc1	none (no result: LmPK inhibitor, Vaccinia Venus, Vaccinia mCherry)
C#CCOc1ccc(C2C3=C(COC3=O)Nc3cc4c(cc32)OCO4)cc1OC (stereo not given)	HCMV antiviral -82, Vaccinia Venus inconclusive, Vaccinia mCherry inconclusive
Cc1occc1C(=O)N1CCN(Cc2ccccc2)CC1	none
Cc1nc(SCC(=O)Nc2ccc(F)cc2)c(C#N)c(C)c1CC(=O)c1ccc(Br)cc1	none (no result: Vaccinia mCherry)
O=C(CCCOc1ccc(Cl)cc1Cl)NNC(=O)c1ccc(NC(=O)c2ccccc2)cc1	none
CCOc1ccc(CSC(=N)N)cc1[N+](=O)[O-]	Vaccinia Venus inconclusive, Vaccinia mCherry inconclusive
CN(C)c1ccc(/C=C/c2ccnc3c(O)cccc23)cc1	Vaccinia Venus inconclusive, Vaccinia mCherry 10µM (no result: LmPK inhibitor, HCMV antiviral, Tb PYK inh)
Cc1ccsc1/C=N/NC(=O)c1ccc2c(c1)OCCO2	LmPK inhibitor 22µM
O=C1OCC2=C1C(c1ccc(F)cc1)c1cc3c(cc1N2)OCCO3 (stereo not given)	HCMV antiviral -85, Vaccinia mCherry inconclusive
O=S(=O)(c1ccccc1)N1CCN(C(=S)NCc2ccccc2)CC1	none
O=C(Oc1ccc(-c2ccccc2)cc1)C1C2CCCCC21 (stereo not given)	HCMV antiviral inconclusive
O=C(NC(=S)Nc1ccccc1N1CCCC1)c1cccs1	none (no result: Vaccinia Venus, Vaccinia mCherry)
Cc1ccc(Cc2nc3ccccc3nc2SCC(=O)Nc2ccc3c(c2)OCO3)cc1	HCMV antiviral -66 (no result: LmPK inhibitor)
COc1cc(-c2cnc3c(NC=O)cc(-c4cccc(C(F)(F)F)c4)cn23)cc(OC)c1OC	HCMV antiviral -67.2, Vaccinia Venus inconclusive, Vaccinia mCherry inconclusive (no result: LmPK inhibitor)
CCOc1ccccc1N(C)C(=O)Cn1nc(Cc2ccncc2)c2ccccc2c1=O	none (no result: LmPK inhibitor)
CCOc1cc(/C=C/C(=O)c2ccc3c(c2)OCCO3)ccc1OCC(=O)N(C)C	HCMV antiviral -76.7, Vaccinia Venus 10µM, Vaccinia mCherry 10µM
CN(c1ccccc1)S(=O)(=O)c1cc(C(=O)OCC(N)=O)ccc1Cl	HCMV antiviral inconclusive
Cc1ccc(S(=O)(=O)c2cn(C)c3cc(N4CCCCC4)c(F)cc3c2=O)cc1	Vaccinia Venus inconclusive (no result: LmPK inhibitor)
COc1cc(CNC(C)(C)CO)cc(Br)c1OCc1ccc(Cl)cc1Cl	HCMV antiviral -99.1, Vaccinia Venus inconclusive, Vaccinia mCherry inconclusive
O=C(Nc1ccccc1)C1=C[C@@H](c2ccc(Br)cc2)C[C@@H](OCc2ccc(CO)cc2)O1	Vaccinia mCherry inconclusive
Cc1cccc(NC(=O)C2CCN(S(=O)(=O)c3c(C)noc3/C=C/c3ccco3)CC2)n1	HCMV antiviral -66
O=C(CN1C(=O)c2ccccc2S1(=O)=O)c1cccc(Br)c1	none
Cc1nc(-c2cccc(NC(=O)Nc3ccc([N+](=O)[O-])cc3)c2)no1	HCMV antiviral -99.0, Vaccinia Venus inconclusive, Vaccinia mCherry inconclusive (no result: LmPK inhibitor)
CCCCc1c(-c2ccc(F)cc2)ncn1CCc1ccccc1OC	HCMV antiviral -62, Vaccinia Venus inconclusive (no result: LmPK inhibitor)
O=[N+]([O-])c1cc(Cl)c(O)c2ncccc12	HCMV antiviral -98, Vaccinia Venus inconclusive, Vaccinia mCherry inconclusive
COc1ccc2c(c1)N(C)/C(=C/c1cccc[n+]1C)S2	HCMV antiviral -99 (no result: Vaccinia Venus, Vaccinia mCherry)
O=C(Nc1ccc([N+](=O)[O-])cc1)Nc1ccon1	HCMV antiviral -86.2
CC1CCCC(C)N1C(=C(Cl)Cl)C(=C1SCCS1)[N+](=O)[O-] (stereo not given)	HCMV antiviral -69
CC(=O)Nc1ccc(NC(=O)CCn2cnnn2)cc1	none
CCOC(=O)c1nn(-c2ccc3c(c2)OCCO3)cc1O	LmPK inhibitor inconclusive
O=C(/C=C/c1ccc2c(c1)OCO2)Nc1cc(S(=O)(=O)N2CCOCC2)ccc1N1CCOCC1	Vaccinia mCherry inconclusive
